Source: PubChem (several laboratories)
Compounds with a hit are over-represented: about 3% of the library has one in this group of screens.
sdo1 growth: sdo1-depleted yeast growth rescue. S. cerevisiae sdo1-depleted JHY4D growth rescue, OD600 30 h; hits give high values; pdr5 snq2 efflux-pump mutant strain. z-score at 10 µM. 140,000 tested, 0.21% active;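 active = z-score above 3 at both the 24 hr and the 30 hr optical density reads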;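 note: z-score against mean and SD of all compound wells on the same plate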
ROMK mod: modulators of human ROMK potassium channel | P48048 | Tet-inducible ROMK, thallium flux fluorescence; actives lie on both sides | B-score at 10 µM | 130,000 tested, 2% active | AID 1918;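 active = signal ratio slope over the read window, or its plate-corrected B-score, at least 3 SD from the plate mean, either direction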;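 note: B-score of the F/F0 ratio slope over 7 to 12 s after thallium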
Target sequence (P48048 whole entry, looked up): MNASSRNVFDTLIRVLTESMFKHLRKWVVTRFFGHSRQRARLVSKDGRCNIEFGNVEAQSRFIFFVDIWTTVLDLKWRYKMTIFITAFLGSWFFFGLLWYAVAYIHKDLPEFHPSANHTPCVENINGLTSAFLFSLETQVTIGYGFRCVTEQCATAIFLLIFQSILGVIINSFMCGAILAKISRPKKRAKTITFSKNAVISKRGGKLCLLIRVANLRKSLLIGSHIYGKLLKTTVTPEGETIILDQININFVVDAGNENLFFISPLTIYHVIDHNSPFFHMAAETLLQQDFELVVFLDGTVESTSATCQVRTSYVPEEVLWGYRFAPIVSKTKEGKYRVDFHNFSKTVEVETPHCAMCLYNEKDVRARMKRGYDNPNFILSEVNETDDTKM
INS promoter inh: TRM-6 insulin promoter activity inhibition; TRM-6 cells (human fetal islet line), insulin promoter-eGFP reporter, imaging; reporter expression induced with tamoxifen; inhibition, % at 2 µM; 130,000 tested, 0.9% active; AID 1273;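 active = inhibition above the mean plus 3 SD, with well images judged a real hit on visual review, cut at about 60% in these data, passing the limit was not always enough; inconclusive = inhibition over the cutoff but images rejected on review; inactive = inhibition not above the cutoff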
Measles CPE: protection of cells from measles virus; protection (pct of control), % at 4 µM; 140,000 tested, 1.5% active; Measles virus-infected cells, CPE protection, absorbance; in the data active = protection mostly above about 24%, no sharp cut-off; inactive = mostly below about 26%
ROMK retest: human ROMK channel modulation, retest confirmation; shares compounds with ROMK mod; ROMK thallium flux, fluorescence ratio; hits give low values; normalized thallium flux (F/F0 slope) at 10 µM; 3,000 tested, 54% active; AID 1917;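 active = Flux at 10 µM at least 3 SD below or above vehicle control mean in one or both replicates; inconclusive = no clear call, values can overlap the other calls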
* hit, by the source's call; ? = inconclusive; . = not tested or not shown.

SMILES | sdo1 growth | ROMK mod | INS promoter inh | Measles CPE | ROMK retest
COC(=O)c1ccc(OCC(O)CN(CC(C)C)CC(C)C)cc1 (configuration not stated) | 0.65 | 0.33 | . | 4 | .
CCCCC(=O)NC(=S)Nc1nnn(CCC)n1 | . | . | 0 | . | .
CN(C)CC(CCC(CN(C)C)C(=O)c1ccccc1)C(=O)c1ccccc1 (configuration not stated) | . | -3.2* | . | . | 0.044*
Cc1cc(C)nc(Nc2ncc(O)n2-c2ccc(C)c(Cl)c2)n1 | 0.68 | . | 10 | 3 | .
CC(=C/c1ccccc1)/C=C1/SC(N2CCOCC2)=NC1=O | 0 | . | -60 | 6 | 0.053*
O=C(Nc1cnn(C23CC4CC(CC(C4)C2)C3)c1)c1cc(-c2ccccc2)on1 | -0.55 | 0.44 | 31 | 13 | .
CCOC(=O)c1cc2cc(OC)ccc2[nH]1 | 1.2 | -1.2 | -113 | 28 | 0.072
O=C(CSc1n[nH]c(-c2cccs2)n1)NCc1cccs1 | 1.3 | . | -22 | 7 | .
O=C1Nc2ccccc2/C1=C/c1cccnc1 | . | -1.8 | -133 | . | .
Clc1ccc(COn2ccnc2)cc1Cl | . | -0.27 | . | . | .
C=CCOC(=O)C1=C(C)NC(=O)NC1c1cn(-c2ccccc2)nc1-c1cccs1 (configuration not stated) | -0.2 | -3* | -100 | 2 | 0.061*
COc1ccc(Cl)cc1NC(=O)/C=C\C(=O)O | -0.65 | 0.023 | . | 6 | .
O=c1c2ccccc2nnn1CSc1nc2ccccc2[nH]1 | 1.6 | . | . | 30 | .
CCOC(=O)NC(Nc1sc2c(c1C(=O)OC)CCN(C)C2)(C(F)(F)F)C(F)(F)F | 0.06 | -0.04 | 44 | 7 | 0.076
CCOC(=O)CN1C(=O)CSc2ccc(S(=O)(=O)N3CCCC3)cc21 | . | -0.0047 | . | . | .
c1ccc2c(-c3cc(C4CCNCC4)[nH]n3)cccc2c1 | . | -4.4* | -22 | . | 0.064*
O=C(C1CC12CCCC2)N1CCC(CO)(Cc2ccccc2Cl)CC1 (configuration not stated) | . | -2.6 | 30 | . | .
Cc1cc(CNCc2c(C(=O)N3CCCCCCC3)nc3ccc(Cl)cn23)nn1C | . | 1.9* | 40 | . | 0.081
Cn1ncc(C(N)=O)c1NC(=S)NC(=O)c1ccc(Br)o1 | . | 1* | . | . | 0.081
COc1ccccc1-c1cc(-c2cc(Cl)ccc2O)n[nH]1 | 0.02 | 2.5 | . | 5 | ?
CN(CC(=O)Nc1cccc([N+](=O)[O-])c1)S(=O)(=O)c1ccccc1 | . | -0.03 | 0 | . | .
Cc1ccc(/C(O)=C2/C(=O)C(=O)OC2c2ccc(Cl)cc2)cc1 (configuration not stated) | 1.4 | . | 16 | 22 | .
Cc1cccc(C)c1OCC(O)CNS(=O)(=O)c1ccccc1C(=O)N1CCCCC1 (configuration not stated) | -0.41 | -1.8 | -114 | 10 | 0.075
CC1CCCN(c2nc3ccccc3nc2C(C#N)S(=O)(=O)c2cccs2)C1 (configuration not stated) | 0.33 | -4.5* | 24 | 2 | 0.059*
CC1(C)N=C(N)N=C(N)N1c1ccc(OCCCOc2ccccc2)c(Cl)c1 | . | -3.1* | . | . | 0.06*
SMILES | sdo1 growth | ROMK mod | INS promoter inh | Measles CPE | ROMK retest
COc1cc(C(=O)N/N=C/c2cc([N+](=O)[O-])cs2)cc(OC)c1OC | 0.65 | 4.1* | -375 | 3 | 0.088
CCOc1ccc2nc(C)cc(C(=O)O)c2c1 | -0.28 | 1.9* | . | 10 | 0.087
COc1ccccc1N1CCN(C2CCN(C3CCC(c4ccccc4)CC3)CC2)CC1 (configuration not stated) | . | -3.1* | . | . | 0.061*
CC(C)CSc1nnc(N)s1 | -0.36 | . | 18 | 6 | .
Oc1ccc(/C=N/NC(=S)N/N=C/c2ccc(O)cc2)cc1 | . | 3.3* | -5 | . | 0.093
COc1cccc(C(=O)CSc2nnc(-c3cc(OC)cc(OC)c3)o2)c1 | -0.38 | 1.1* | 14 | 5 | ?
Cc1ccc(-n2c(O)c(/C=N/NC(=O)C3COc4ccccc4O3)c3ccccc3c2=O)cc1 (configuration not stated) | -0.58 | -2.7* | 35 | 5 | 0.052*
CCOC(=O)c1n[nH]c2ccccc12 | 0.27 | 2.2* | -11 | 6 | 0.073
O=C(O)c1ccccc1Nc1ccccc1C(=O)O | 0.22 | . | 32 | 4 | .
Cc1ccc(C(C[N+](=O)[O-])n2nc(C)cc2C)cc1 (configuration not stated) | -2.5 | -2.4 | 18 | 3 | 0.059*
COc1ccc(-c2nc3c(c(=O)[nH]c(=O)n3Cc3ccccc3)n2C)cc1 | -0.51 | 0.027 | 21 | 2 | .
CCOc1ccccc1CN1CCN(CC2=Cc3cc(OC)ccc3OC2)CC1CCO (configuration not stated) | . | . | . | . | 0.067*
Cc1c(C(=O)O)cccc1-c1ccc(/C=N/Nc2ccc(Br)cc2)o1 | -0.81 | 1.7* | 32 | 13 | 0.1*
CCOC(=O)CSc1ccc(C(=O)Nc2ccc(OC)cc2)cn1 | . | 0.039 | . | . | .
COc1cc2c(cc1OC)CN(C(=O)c1ccc3nc[nH]c3c1)CC2 | . | 3.4* | . | . | 0.084
CN(Cc1ccccc1)c1nc(N)c([N+](=O)[O-])c(NCc2ccccc2)n1 | -0.51 | -0.22 | 21 | 22 | .
CC1(C)CC(N=C2C([N+](=O)[O-])=CC=C3C2=NC2(CCCCC2)N3O)CC(C)(C)N1 | . | . | . | . | 0.076
O=c1c2c3c(sc2n2c(=S)[nH]nc2n1-c1ccccc1)CCC3 | . | 2.3 | . | . | .
O=Nc1c(O)n(Cc2ccc(Cl)c(Cl)c2)c2ccccc12 | -2.5 | . | 8 | 21 | .
COc1cccc(C2=NOC(C(=O)NCc3ccco3)C2)c1 (configuration not stated) | 1 | 5* | 29 | 7 | 0.081
CCC(C)(C)NC(=O)C(c1cccn1C)N(C(=O)Cn1nnc2ccccc21)c1ccc(OC)cc1OC (configuration not stated) | 0.88 | -3.5* | -170 | 4 | 0.051*
CCOc1ccc2[nH]c(=O)c(CN(Cc3ccco3)C(CC)c3nnnn3Cc3ccccc3)cc2c1 (configuration not stated) | -1.4 | . | . | 32 | 0.074
CCCSc1ccc2nc(-c3ccccc3)cn2c1 | -0.91 | 0.23 | . | 5 | .
O=C(O)COCC(=O)Nc1ccc(-n2cnnn2)cc1 | . | 0.19 | -58 | . | .
Cn1c(CSCc2ccccc2)nnc1SCC(=O)Nc1ccc(C(=O)O)cc1 | . | 0.98 | . | . | .
SMILES | sdo1 growth | ROMK mod | INS promoter inh | Measles CPE | ROMK retest
O=C(NC12CC3CC(CC(C3)C1)C2)C12CC3CC(C1)CC(n1cnc(Cl)n1)(C3)C2 | -1.1 | . | . | 9 | .
C/C(=N\NC(=O)c1nc2ccccn2c1C)c1cc2ccccc2o1 | . | 0.11 | . | . | .
CCc1nn2c(=O)cc(CSc3nc4sc5c(c4c(=O)n3C)CCCC5)nc2s1 | . | . | -30 | . | .
O=C(c1cccc(Cl)c1)N1CCC(=O)N(C(COCc2ccccc2)Cc2ccccc2)CC1 (configuration not stated) | -0.48 | -3 | -15 | 23 | .
Cc1cc(C)n2nc(C(=O)NC3CCCc4ccccc43)nc2n1 (configuration not stated) | . | -0.86 | . | . | .
Cc1cc(C(F)(F)F)nc(SCC(=O)Nc2cc(C)on2)n1 | -0.21 | . | -21 | 4 | .
